Source: PubChem (National Center for Advancing Translational Sciences (NCATS))
Only some compounds are listed: those with a hit (about 8.8% of all), similar ones and a draw of the others.
IL-1B inflam inh = blocks inflammasome-driven IL-1 beta release; THP-1 LPS/ATP IL-1B secretion, AlphaLISA, 16 h; active compounds read low; activity change, % at 57.5 µM; actives 4.7% (n = 360,000); AID 743279; in the data active = activity change below about -50%; inconclusive = mostly about -30% to -49%
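Secreted IL-1B measured by AlphaLISA bead assay after 16 h compound exposure of THP-1 cells; compounds (final up to 57.5 uM) added 1 h before LPS (250 ng/mL) and ATP (1.25 mM) stimulation; lower signal means less secretion.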
HT1080-NT tox = kills 2HG-producing HT-1080-NT fibrosarcoma cells | HT-1080-NT fibrosarcoma viability, CellTiter-Glo ATP luminescence, 48 h | Potency, µM (top dose mostly 46.1 µM), usual class: cytotoxic | actives 1.6% (n = 360,000);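 also: NT is the 2HG producing partner of a matched IDH1 knockdown line; nearly all actives have a fitted effect of over 55% in size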
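Compounds were tested in concentration-response format on HT-1080-NT cells for 48 hours at 37 degrees C. Cell viability came from CellTiter-Glo luminescence; curves were classified by r2, response magnitude and activity.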
HT1080 IDH1KD tx = HT-1080 IDH1 knockdown cell toxicity (counter line) | HT-1080 IDH1 knockdown viability, ATP luminescence, 48 h | Potency, µM (titrated, usually from 46.1 µM), hits mostly cytotoxic | actives 2% (n = 360,000)
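IDH1KD HT-1080 cells, 750/well, RPMI + 5% FBS; compound pinned after 2 h settling; 48 h, 37 °C; CellTiter-Glo luminescence; % activity normalised to DMSO and no-cell wells; curves fitted, classed by r2 and efficacy.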
KB-3-1 tox = KB-3-1 parental cell cytotoxicity. KB-3-1 viability, CellTiter-Glo ATP luminescence, 72 h. Potency, µM (top dose mostly 46.1 µM), actives largely listed as cytotoxic. actives 1.4% (n = 400,000); also: nearly all actives have a fitted effect of over 60% in size
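Parental KB-3-1 viability, qHTS format: 72 h compound exposure, 37 °C; CellTiter-Glo; media-only wells and DMSO plates as controls; concentration-effect fits on corrected data.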
KB-V1 MDR tox = KB-V1 MDR subline cytotoxicity. KB-V1 MDR cells viability, CellTiter-Glo, 72 h. AID 1347076. actives 3.4% (n = 400,000). Potency, µM (titrated, usually from 46.1 µM), usual class: cytotoxic; also: nearly all actives have a fitted effect of over 60% in size
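Cells of the MDR subline KB-V1 are plated, dosed with compound at multiple concentrations, and incubated 72 h at 37 degrees C; CellTiter-Glo is then added and luminescence read after 10 min.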
Of the large screens only hits and unclear results are named; the others gave an inactive call. Unless noted, calls follow the shape of the dose curve; as a rule, active = well fitted curve in the direction sought with a large enough effect; inconclusive = small, poorly fitted or top-dose-only effect, or another doubt; inactive = no such curve, though single readings can be large; an effect the other way counts as inactive or inconclusive.

O=C(NCc1ncc(C(F)(F)F)cc1Cl)Nc1ccccc1	none
O=C(NCc1ccco1)/C(=C/c1cccc(C(F)(F)F)c1)c1nc2ccccc2[nH]1	IL-1B inflam inh -115, HT1080-NT tox inconclusive, HT1080 IDH1KD tx inconclusive, KB-3-1 tox inconclusive, KB-V1 MDR tox 21µM
Cc1ccc(Cl)cc1NC(=O)COC(=O)CSc1ccccc1	none
CCC(=O)N(c1nnc(SCC(=O)Nc2ccc(N3CCOCC3)cc2)s1)C1CC1	none
Cc1ccc2ccc3ccc(C)nc3c2n1	HT1080-NT tox 0.0058µM, HT1080 IDH1KD tx inconclusive
Cc1ccsc1/C=C(\CC(=O)O)c1nc2ccccc2o1	none
COc1ccccc1/C=C/C(=O)Nc1cccnc1Cl	IL-1B inflam inh -54.9
CC(O)(c1ccccc1)C(c1ccccc1)C1CCCCN1 (stereo not drawn)	IL-1B inflam inh inconclusive, KB-V1 MDR tox inconclusive
CC(C)CN(C(=O)CSc1nnnn1-c1ccccc1)c1c(N)n(CC(C)C)c(=O)[nH]c1=O	none
COC(=O)c1sc(N/N=C/c2ccc(C(C)C)cc2)nc1C	IL-1B inflam inh -64
Nc1nn(-c2ccccc2Cl)cc1-c1nn[nH]n1	none
Cc1ccc(S(=O)(=O)N2CCCCC2)cc1NC(=O)c1ccncc1	none
Cc1cccc(OCCCCc2c(C)n[nH]c2C)c1	HT1080-NT tox inconclusive, HT1080 IDH1KD tx inconclusive
O=C(COC(=O)Cc1ccsc1)Nc1ccc(Cl)cc1F	none
CCN(CC)CCCCNc1ncc2cc(-c3cc(OC)cc(OC)c3)c(NC(=O)NC(C)(C)C)nc2n1	HT1080-NT tox 16µM, HT1080 IDH1KD tx 9.2µM, KB-V1 MDR tox inconclusive
N#CC(C#N)=C1C=CC=CN1/C(=C\c1ccco1)C(=O)c1ccc(Br)cc1	IL-1B inflam inh -106, KB-3-1 tox inconclusive
COc1ccc(CCNC(=O)c2ccc(CSc3ccccc3)o2)cc1	IL-1B inflam inh -59, KB-V1 MDR tox inconclusive
CCc1ccc(C2CC(=O)Oc3c2c(=O)n(C)c2ccccc32)cc1 (stereo not drawn)	none (no result: IL-1B inflam inh, HT1080-NT tox, HT1080 IDH1KD tx)
O=C(NN=C1CCCC1)c1cccc(Br)c1	none
Cc1cc(C(=O)N/N=C/c2c3ccccc3cc3ccccc23)n[nH]1	HT1080-NT tox inconclusive, HT1080 IDH1KD tx 16µM, KB-3-1 tox inconclusive, KB-V1 MDR tox 18µM
CC(C)CNc1nc2c(c(=O)n(C)c(=O)n2C)n1Cc1cccc(Br)c1	none
Cc1ccc(S(=O)(=O)N2CCc3ccccc3CC2)cc1	IL-1B inflam inh -85, KB-3-1 tox inconclusive, KB-V1 MDR tox inconclusive
O=C(c1ccccc1)c1cc(Cl)ccc1N1C(=O)C=CC1=O	IL-1B inflam inh -80, HT1080-NT tox 18µM, HT1080 IDH1KD tx 23µM
O=C(Nc1cccc(OC(F)(F)F)c1)c1ccc(-c2cccnc2)c2ccoc12	none
O=c1c2cc(Cl)cc(Cl)c2nc2n1CCC2	none
CCc1nc2ccc(C(=O)Nc3cccc(NS(C)(=O)=O)c3)cn2c1N(C)C(=O)Cc1ccccc1	IL-1B inflam inh -87
O=C(COC(=O)/C=C/c1cccc(C(F)(F)F)c1)NCc1ccco1	none
CCOC(=O)c1cccc(NC(=O)Cn2nc(C)n3cccc3c2=O)c1	none
COc1ccc(CCNC(=O)COC(=O)CCC(=O)c2ccc(F)cc2)cc1OC	none
O=C(Nc1cc(C(F)(F)F)ccc1-n1cncn1)c1ccc([N+](=O)[O-])o1	IL-1B inflam inh -94, KB-3-1 tox 21µM, KB-V1 MDR tox inconclusive
CCC(C)(C)n1nnnc1C(c1cc2ccc(OC)cc2[nH]c1=O)N1CCc2ccccc2C1 (stereo not drawn)	IL-1B inflam inh -65, HT1080 IDH1KD tx inconclusive, KB-3-1 tox inconclusive
O=C(CN1CCN(c2ccc(O)cc2)CC1)Nc1ccc2c(c1)OCCCO2	KB-3-1 tox inconclusive
O=[N+]([O-])c1ccc(N/N=C/c2sc(N3CCOCC3)nc2-c2ccccc2)c(S(=O)(=O)Nc2ccccc2Cl)c1	KB-3-1 tox 9.2µM, KB-V1 MDR tox inconclusive
Cc1cc(C)cc(N(CC(=O)NC2CCCC2)C(=O)CCC(=O)Nc2nc(C)cs2)c1	none
C(=C\c1c[nH]c2ccccc12)/c1nccc2ccccc12	none (no result: IL-1B inflam inh, HT1080-NT tox, HT1080 IDH1KD tx)
COc1ccccc1-c1cc(C(=O)NN)[nH]n1	HT1080-NT tox 20.6µM, HT1080 IDH1KD tx 13µM
CCOC(=O)CN1C(=O)CN(c2ccc(C)cc2)C1=O	none
Cc1ccc2nc(SCC(=O)NC3CCCc4ccccc43)[nH]c2c1 (stereo not drawn)	HT1080-NT tox inconclusive, HT1080 IDH1KD tx inconclusive, KB-3-1 tox inconclusive, KB-V1 MDR tox 15µM
O=C(NC1CCCCC1)C(c1ccncc1)N(Cc1ccccc1)C(=O)c1ccc(-c2ccccc2)[nH]1 (stereo not drawn)	HT1080-NT tox inconclusive, HT1080 IDH1KD tx inconclusive, KB-3-1 tox inconclusive, KB-V1 MDR tox 23.1µM
CNC(=O)c1ccc(NC(=O)c2ccccc2OCc2c(C)noc2C)cc1	IL-1B inflam inh inconclusive
O=C(Nc1ccn(Cc2c(F)c(F)cc(F)c2F)n1)c1ccc(COc2cc(Cl)ccc2Cl)o1	HT1080 IDH1KD tx inconclusive
CCN(CC)C(=O)c1[nH]cnc1C(=O)Nc1ccccc1F	none
CS(=O)(=O)NC1c2cccc3cccc(c23)C1Sc1nncn1/N=C/c1ccco1 (stereo not drawn)	IL-1B inflam inh -60
Cc1csc(NC(=O)CSc2nc(C(C)C)nc3ccccc23)n1	IL-1B inflam inh -96, HT1080-NT tox inconclusive, KB-3-1 tox inconclusive, KB-V1 MDR tox 15µM
CCOc1ccc(C2C3=C(Nc4nc(N)[nH]c(=O)c42)c2ccccc2C3=O)cc1 (stereo not drawn)	none
COc1ccc(-c2nc(NC(=O)C3CC(=O)N(Cc4ccco4)C3)sc2C)cc1 (stereo not drawn)	KB-3-1 tox inconclusive
Cc1cc(N2CCOCC2)nc2ccc(NC(=S)NCCC(C)C)cc12	IL-1B inflam inh -50, HT1080 IDH1KD tx inconclusive
COc1ccc(OC)c(C(C[N+](=O)[O-])c2c(C)cc3ccccn23)c1 (stereo not drawn)	HT1080-NT tox 23µM, HT1080 IDH1KD tx 18µM, KB-3-1 tox inconclusive, KB-V1 MDR tox inconclusive
Cc1nn(C)c(C(=O)Nc2ccn(Cc3ccccc3F)n2)c1[N+](=O)[O-]	KB-V1 MDR tox 26µM
COc1ccc2ncccc2c1Cc1c(OC)ccc2ncccc12	IL-1B inflam inh -75, KB-V1 MDR tox inconclusive
CC(C)(C)c1ccc(OCC(O)CN2CCOCC2)cc1 (stereo not drawn)	none
CCC(C(=O)NCC1CCCO1)n1nc(C)c2sc3ccccc3c2c1=O (stereo not drawn)	none
CC(C)(C)c1nc(SCC(=O)NC2CCCC2)c2ccccc2n1	IL-1B inflam inh -62
COC(=O)c1ccccc1NC(=O)c1cccc(NC(=O)c2ccc(Br)o2)c1C	HT1080-NT tox 13µM, HT1080 IDH1KD tx 10µM, KB-V1 MDR tox inconclusive
COc1ccc(NC2CCCN(C(=O)C3(C)CCCCC3)C2)cc1OC (stereo not drawn)	none
CC(=O)Oc1ccccc1Cn1c(C)c(C(=O)N(C)Cc2ccc(F)cc2)sc1=O	KB-3-1 tox inconclusive, KB-V1 MDR tox 18µM
Cc1c(-c2nnc(SCC(=O)O)n2-c2ccccc2Br)nnn1-c1ccccc1	none
